{"source": "PubChem BioAssay (NCATS)", "note": "Results filed as inconclusive are left out. Where a call stands in place of a potency, no number is given. The source made the active and inactive calls. The call rests on the fitted dose curve; in most records, active means well fitted activation curve with a large enough effect; inconclusive means small, poorly fitted or top-dose-only effect; inactive means no such curve, though single readings can be large or run the other way. Bridge positions count the residues as written; N and C are the ends. Square brackets hold non-standard residues; d marks the D form. Side chains are listed from the residue outwards. Peptide text beside a SMILES is read from it. * marks the point of attachment. Phg(4-OMe) = COc1ccc([C@H](N)C(=O)O)cc1; d(aIle) = CC[C@H](C)[C@@H](N)C(=O)O; d(aThr) = C[C@@H](O)[C@@H](N)C(=O)O; NMeF = CN[C@@H](Cc1ccccc1)C(=O)O; Isobutyryl = CC(C)C(=O)*", "data": [{"assay": "Redox Reaction Profiling qHTS: Assay Interference Panel against the NCATS CANVASS Library (AID 1347401); further: potency means the concentration at half of the fitted maximal effect", "details": "resazurin-DTT redox cycling, fluorescence, 15 min; series mostly up to 57.1 µM", "from_the_text": "Natural products and their derivatives continue to be wellsprings of nascent therapeutic potential. However, many laboratories have limited resources for biological evaluation, leaving their previously isolated or synthesized compounds largely or completely untested. To address this issue, the Canvass library of natural products was assembled (https://tripod.nih.gov/canvass), in collaboration with academic and industry researchers, for quantitative high-throughput screening (qHTS) across a diverse set of cell-based and biochemical assays. The pure (>85% purity by liquid chromatography/mass spectrometry [LC/MS]) Canvass library of 346 natural products were submitted by 45 academic laboratories and companies around the world. We collected pure natural products to circumvent deconvolution and structure elucidation due to time and resource limitations. The library was formatted into 1536-well plates and evaluated in 50 qHTS (in an 11-pnt concentration series) bioassays with broad scope of disease-relevant mechanisms. The resulting data set from 50 different assays was then systematically analyzed to identify overall trends and specific natural products with interesting biological activities. Reported herein are the results of each individual qHTS and their corresponding assay protocol. This profiling assay measures the resazurin-to-resorufin redox reaction in the presence of DTT and compound, and serves as a useful surrogate assay for measuring potential compound redox liability National Center for Advancing Translational Sciences (NCATS), Rockville, MD National Institute of Health (NIH), Bethesda, Maryland\nRedox Profiling assay protocol: 1. In a black-solid bottom, medium binding, 1536-well plates (Greiner 789176), 4 uL of [1x] 5uM Resazurin + 200 uM DTT + buffer (50 mM HEPES pH 7.3 + 50 mM NaCl) was dispensed (into columns 1 - 48, rows 1 - 32) using a BioRAPTR FRD dispenser (Beckman Coulter). 2. 23 nL of compounds were pin transferred into the assay plates (columns 5 - 48) using the Kalypsis pin tool (Wako USA) equipped with a 1536-well pin heads. This yields a final concentration range of 0.002 - 127 uM. Control compound Chloranil (NCGC00091254-06) was also pinned (23 nL) into column 2, rows 1 - 32 (working concentration 10 mM, 1:2 dilution; 16 points titrations; n = 2). The final concentration range for the Chloranil was 0.002 to 57.2 uM. For 100% activation control, a single dose of 23 nL Chloranil (350 uM working concentration) was pinned to columns 3 and 4, rows 1-32 for a final concentration of 2 uM. 3. The assay plates were centrifuged for 15 seconds at 1000 rpm. 4. An initial fluorescence readout was obtained using the ViewLux plate reader (PerkinElmer) using a 525 nm excitation and a 598 nm emission filters. 5. The assay plates were incubated for 15 minutes in the dark. 6. After incubation, the final fluorescence readout was obtained using the ViewLux plate reader (PerkinElmer) using a 525 nm excitation and a 598 nm emission filters.", "values": [{"smiles": "COc1cc2c(c(O)c1O)C(=O)c1c(coc1C)C2=O", "Potency": "764 nM (active)"}, {"smiles": "COc1cc2oc3ccccc3c(=O)c2cc1OC", "Potency": "inactive"}, {"smiles": "CN1C(=O)C(=O)N2C(=C[C@]3(c4c[nH]c5ccccc45)c4ccccc4N[C@H]23)C1=O", "Potency": "inactive"}, {"smiles": "COc1ccc([C@@H]2c3cc4c(cc3C(=O)[C@H](C)C2C)OCO4)cc1OC", "note": "(stereo not given in full)", "Potency": "inactive"}, {"smiles": "COc1c(O)cc(O)c2c(=O)cc(-c3ccccc3)oc12", "Potency": "inactive"}, {"smiles": "C=C[C@@]1(C)CC[C@@H]([C@H](C)C(C)=O)O1", "Potency": "inactive"}, {"smiles": "COc1ccc([C@@H]2c3cc4c(cc3C[C@H](C)C2C)OCO4)cc1OC", "note": "(stereo not given in full)", "Potency": "inactive"}, {"smiles": "COc1c(O)cc2c(c1O)C(=O)c1c(coc1C)C2=O", "Potency": "24100 nM (active)"}, {"smiles": "C=C1C(=O)O[C@H]2[C@H]1CCC(C)=C1CC[C@@](C)(O)[C@@H]12", "Potency": "inactive"}, {"smiles": "COC(=O)[C@]1([C@H]2CCC(=O)O2)CC(=O)c2c(O)cc(C)cc2O1", "Potency": "inactive"}, {"smiles": "CN1CC[C@@]2([C@@]34CCN(C)[C@@H]3Nc3ccccc34)c3ccccc3N[C@@H]12", "Potency": "inactive"}, {"smiles": "O=C1CC(c2ccc(O)cc2)Oc2cc(O)ccc21", "note": "(stereo not given)", "Potency": "inactive"}, {"smiles": "CC[C@H](C)[C@H]1NC(=O)[C@@H](NC(=O)C(C)C)[C@@H](C)OC(=O)[C@H](COC(=O)CNC(C)=O)NC(=O)[C@@H]([C@@H](C)O)NC(=O)[C@H](Cc2ccccc2)N(C)C(=O)[C@H](c2ccc(OC)cc2)NC1=O", "note": "(Isobutyryl-T[d(aIle)][Phg(4-OMe)][NMeF][d(aThr)]S([Gly-Ac]); ester 1-C)", "Potency": "inactive"}, {"smiles": "COc1cc(/C=C/C(=O)OC[C@@H](Cc2ccc(O)c(OC)c2)[C@@H](COC(=O)/C=C/c2ccc(O)c(OC)c2)Cc2ccc(O)c(OC)c2)ccc1O", "Potency": "inactive"}, {"smiles": "COc1cc(C2OCC3C(c4ccc(O)c(OC)c4)OCC23)ccc1O", "note": "(stereo not given)", "activation (redox signal)": "-17.9% [at 11.4 µM] (inactive)"}, {"smiles": "C/C=C1/CN2C3CC1C1C=CC(=O)N4c5ccccc5[C@@]3(C[C@@H]2C2=C[C@H]3C5CC6N(CC[C@@]67c6ccccc6N(C2=O)[C@@H]37)C/C5=C/C)[C@H]14", "note": "(stereo not given in full)", "Potency": "inactive"}, {"smiles": "C=C1CC[C@@H](Br)C(C)(C)[C@]12CC=C(C)C(=O)C2", "Potency": "inactive"}, {"smiles": "COC(=O)[C@@]12Oc3cccc(O)c3C(O)=C1C(=O)C[C@H](C)[C@H]2O", "Potency": "inactive"}, {"smiles": "O=c1cc(-c2ccc(O)cc2)oc2cc(O)c([C@@H]3OC(CO)[C@H](O)[C@@H](O)[C@H]3O)c(O)c12", "note": "(stereo not given in full)", "Potency": "inactive"}, {"smiles": "CC[C@@H]1C[C@@]2(CC)OC(=O)[C@@]3(CC)[C@H](CC)[C@@H]1[C@@H]23", "Potency": "inactive"}, {"smiles": "COc1ccc([C@@H]2CC(=O)c3c(cc(O)c(C/C=C(\\C)CCC=C(C)C)c3O)O2)cc1", "activation (redox signal)": "-16.9% [at 11.4 µM] (inactive)"}, {"smiles": "[C-]#[N+][C@@]12C(=O)[C@@H]3[C@@H](O[C@@]4(C(=O)N(C)c5cccc1c54)C3(C)C)C(=O)[C@@]2(C)C=C", "Potency": "inactive"}, {"smiles": "C/C=C(/C)c1c(Cl)c(O)c(C)c2c1Oc1c(Cl)c(O)c(Cl)c(C)c1C(=O)O2", "Potency": "inactive"}, {"smiles": "COC(=O)C1=C[C@]23C[C@@H](C)CC[C@@H]2[C@@]2(C)CC[C@@H](C(C)C)[C@@](O)(O3)[C@@H]12", "Potency": "inactive"}, {"smiles": "O[C@H]1C=C2[C@H]3CN(Cc4cc5c(cc43)OCO5)[C@H]2C[C@@H]1O", "Potency": "inactive"}, {"smiles": "C/C=C(/C)c1c(Cl)c(OC)c(C)c2c1Oc1c(Cl)c(O)c(Cl)c(C)c1C(=O)O2", "Potency": "inactive"}, {"smiles": "CN1CC[C@]23c4ccccc4N[C@H]1[C@]21CCN(C)[C@H]3Nc2ccccc21", "Potency": "inactive"}, {"smiles": "CC(C)[C@]12CC[C@@]3(C)[C@H](C)CC[C@H](O)[C@@]3(CC1)c1cc3c(cc12)[nH]c1ccccc13", "Potency": "inactive"}, {"smiles": "CCCc1c2c([nH]c(=O)c1C)C(=O)c1[nH]c(=O)c(C)c(CCC)c1C2=O", "Potency": "857 nM (active)"}, {"smiles": "C/C=C/c1cc2c(c(=O)o1)C(=O)[C@@H](O)[C@H](C)O2", "Potency": "inactive"}, {"smiles": "CCC(=O)N[C@@H](C[C@H](C)C(Cl)(Cl)Cl)C(=O)N1C(=O)C=C(OC)[C@@H]1CC(C)C", "Potency": "inactive"}, {"smiles": "CC1=C[C@H]2[C@H]3C(=O)C(c4ccc(O)cc4)=C[C@@]3(c3ccc(O)cc3)[C@@H]1C(=O)[C@]2(C)O", "Potency": "inactive"}, {"smiles": "CC1(C)CC[C@]2(CO)CC[C@]3(C)C(=CCC4[C@@]5(C)CC[C@H](O)C(C)(C)C5CC[C@]43C)C2C1", "note": "(stereo not given in full)", "Potency": "inactive"}, {"smiles": "O=C1CCC(=O)N(O)CCCCCNC(=O)CCC(=O)N(O)CCCCCNC(=O)CCC(=O)N(O)CCCCCN1", "Potency": "inactive"}, {"smiles": "O=C1CC2OCC=C3CN4C5CC3C2[C@@H]2N1c1ccccc1[C@]52C[C@@H]4C1=C[C@H]2C3CC4N(CC[C@@]45c4ccccc4N(C1=O)[C@@H]25)C/C3=C/CO", "note": "(stereo not given in full)", "Potency": "inactive"}, {"smiles": "C[n+]1cc2cc(C(N)=O)[nH]c3c(=N)c(Cl)c(N)c1c23", "Potency": "1920 nM (active)"}, {"smiles": "C=C[C@@](C)(O)CC[C@@H]1[C@@]2(C)CCCC(C)(C)[C@@H]2CC[C@@]1(C)O", "Potency": "inactive"}, {"smiles": "COc1cc2ccc(=O)oc2c(O)c1O[C@@H]1O[C@H](CO)[C@@H](O)[C@H](O)[C@H]1O", "Potency": "inactive"}, {"smiles": "CO[C@@H]1[C@H](O)[C@@H](C)O[C@@H](OC[C@@H]2C(C)OC(=O)/C=C/[C@H](C)C(O[C@@H]3O[C@H](C)CC4(OC(=O)O[C@@H]4C)C3O)[C@@H](C)CC(C)C(=O)/C=C/[C@H]3OC23)[C@@H]1OC", "note": "(stereo not given in full)", "Potency": "inactive"}, {"smiles": "C/C1=C/[C@@H](C)[C@H](O)[C@@H](O)/C=C/CC/C=C/C(=O)O[C@@H]1[C@H](C)C(=O)CCCC1CC(=O)NC(=O)C1", "Potency": "inactive"}]}]}
